Sampled rows, rich in hits. Any-hit rate of the full collection: about 1.2%.
TbPYK inhibitor – inhibitors of Trypanosoma brucei pyruvate kinase. TbPYK enzyme, Kinase-Glo Plus ATP luminescence, 45 min. Potency, µM (titrated, usually from 76.8 µM), hits mostly inhibitors. 410,000 tested, 0.12% active; also: nearly all actives have a fitted effect of over 50% in size
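Quantitative HTS: titrated library compounds versus trypanosomal pyruvate kinase in TEA buffer (pH 7.2) containing KCl, MgCl2, BSA and Tween-20. Reactions were initiated with ADP, 130 uM final. Kinase-Glo Plus luminescence was read after 45 min at RT.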
AMA1-RON2 inh – inhibitors of Plasmodium falciparum AMA1-RON2 interaction | Potency, µM (series often up to 58.2 µM), actives largely listed as inhibitors | AlphaScreen AMA1-biotinylated RON2 peptide binding | AID 720542 | 360,000 tested, 0.2% active; also: nearly all actives have a fitted effect of over 45% in size
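AMA1 (3D7) with his tag at 25 nM final met compounds first, then biotinylated RON2 peptide at 25 nM; detection used donor plus acceptor beads, 10 µg/mL apiece, read by AlphaScreen after 30 min at room temperature.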
LmPK inhibitor – blocks Leishmania mexicana pyruvate kinase activity; Q27686; purified LmPK, Kinase-Glo ATP luminescence, 1 h; Potency, µM (doses to about 57.5 µM), hits mostly inhibitors; 290,000 tested, 0.37% active
Target sequence (Q27686 whole entry, looked up): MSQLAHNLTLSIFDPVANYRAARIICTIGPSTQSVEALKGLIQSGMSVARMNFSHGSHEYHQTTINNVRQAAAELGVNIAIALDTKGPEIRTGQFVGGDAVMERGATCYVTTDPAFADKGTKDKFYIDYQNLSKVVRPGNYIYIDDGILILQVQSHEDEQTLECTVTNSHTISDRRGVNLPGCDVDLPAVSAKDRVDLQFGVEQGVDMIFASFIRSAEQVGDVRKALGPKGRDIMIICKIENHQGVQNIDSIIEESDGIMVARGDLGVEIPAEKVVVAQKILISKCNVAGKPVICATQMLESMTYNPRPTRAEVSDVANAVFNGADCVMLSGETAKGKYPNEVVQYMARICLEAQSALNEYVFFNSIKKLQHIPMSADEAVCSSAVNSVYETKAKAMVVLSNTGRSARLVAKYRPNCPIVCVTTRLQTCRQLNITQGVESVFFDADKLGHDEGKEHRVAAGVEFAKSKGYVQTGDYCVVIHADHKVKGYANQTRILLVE
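In 50 mM imidazole pH 7.2 with 7 mM MgCl2, LmPK (0.1 nM) turned over PEP (0.5 mM) and ADP (0.1 mM) for 1 h at room temperature. Luciferase read-out of ATP.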
Giardia FBPA inh – Giardia lamblia aldolase inhibition | A8B2U2 | purified Giardia FBPA | Potency, µM (highest dose often 59.6 µM), most hits filed as inhibitors | 290,000 tested, 0.71% active; also: nearly all actives have a fitted effect of over 55% in size
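40 nM FBPA preincubated 10 min at RT with compound (up to 57.5 uM final), then substrate plus GAPDH/TPI/NAD/arsenate coupling and diaphorase/resazurin added. Fluorescence read after 20 min at RT, 525/598 nm.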
NS1 inh – blocks influenza NS1 protein function | 270,000 tested, 0.4% active | AID 2326 | Potency, µM (titrated, usually from 46.1 µM); calls by dose curve; also: actives are rising curves; nearly all actives have a fitted effect of over 50% in size
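Compounds were scored for reversing the slow growth caused by influenza A NS1 in S. cerevisiae, measured by optical density at 600 nm. Assay medium contained 2% galactose at pH 6.0; NS1-free yeast of the same strain were the positive control.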
NS1 inh valid – validation of influenza NS1 protein function inhibitors; shares compounds with NS1 inh; influenza NS1 function cell assay, 15-point titration; activity change, negative = inhibition, % at 32.9 µM; 1,400 tested, under 10 active; calls by dose curve
PR8 titer – influenza NS1 inhibitors: inhibition of influenza A/PR/8/34 replication. shares compounds with NS1 inh. MDCK infected influenza A/PR/8/34, virus titer TCID50; stronger effect = lower value. virus titer (log TCID50), log10 TCID50 at 5 µM. 95 tested, 30% active; call rule not given here
A number is an active result; 0 = inactive; ? = inconclusive; - = no result shown; [ ] = another dose, or the depositor's remark. Unless noted, calls follow the shape of the dose curve; as a rule, active = well fitted curve in the direction sought with a large enough effect; inconclusive = small, poorly fitted or top-dose-only effect, or another doubt; inactive = no such curve, though single readings can be large; an effect the other way counts as inactive or inconclusive.

SMILES	TbPYK inhibitor	AMA1-RON2 inh	LmPK inhibitor	Giardia FBPA inh	NS1 inh	NS1 inh valid	others
O=C(Nc1nnc(-c2ccccc2Cl)o1)c1ccc(S(=O)(=O)N2CCCCCC2)cc1	0	?	0	?	0	-
O=c1cc(O)cc(/C=C/c2ccc(O)c(O)c2)o1	-	-	-	0	6.3µM	0
CC(C)OC(=O)[C@@H]1CC[C@H](C)[C@@H](CCC[C@@H]2CC=C[C@H](CC#N)O2)O1	-	-	-	0	-	-
Cc1cc(-c2ccccc2)c2c(=O)[nH][nH]c2n1	0	0	0	0	10µM	?
CCCn1c(SCC(=O)Nc2sc(C)c(C)c2C#N)nnc1C(C)C	0	0	0	0	8.9µM	0
Cc1cc(C)n2nc(SCC(=O)Nc3c(C)n(C)n(-c4ccccc4)c3=O)nc2n1	0	0	0	0	5µM	0
Cc1nc2scc(-c3ccccc3)c2c(=O)n1N	0	0	0	0	0	-
CC(C)OC(=O)/C(=C\c1ccc2c(c1)c1ccccc1n2C)NC(=O)c1ccccc1	0	0	0	0	10µM	0
CCCCNS(=O)(=O)c1ccc2nc(NC(=O)c3cccnc3)sc2c1	0	-	-	-	-	-
CNC(=O)C1(C)C=CCN1C(=O)OC (stereo unspecified)	-	-	-	0	-	-
Cc1ccc(C)c(N2CCN(C(=O)CN3C(=O)CSc4c3c(C)nn4-c3ccccc3)CC2)c1	0	-	-	-	-	-
Cc1ccc(NC(=O)c2cc(NC(=O)C3CC=CCC3C(=O)O)ccc2N2CCOCC2)cc1 (stereo unspecified)	0	0	0	0	7.94µM	0
CCCCn1c(S(=O)(=O)O)nc2ccccc21	0	0	0	0	0	-
COc1ccc2[nH]c3c(c2c1)CCNC3	0	0	-	0	17.8µM	0
O=C(O)c1ccc(S(=O)(=O)N=Nc2c(O)[nH]c3ccccc23)cc1	-	-	-	-	0	-
O=C(N/N=C1\CC2CC=CC12)c1ccc(COc2ccccc2)cc1 (stereo unspecified)	0	0	0	0	5.6µM	0
Cc1nc2c(-c3ccc(F)cc3)c(C)nn2c(C)c1CCC(=O)N1CCC(Cc2ccccc2)CC1	0	0	0	0	7.1µM	0
C[C@]12CCC(=O)C=C1CC[C@@H]1[C@@H]2[C@@H](O)C[C@@]2(C)[C@H]1CC[C@]2(O)C(=O)COP(=O)(O)O	0	-	-	-	-	-
COc1ccc(C2CC(=O)C=C(NNS(=O)(=O)c3ccc(C)cc3)C2)cc1 (stereo unspecified)	0	0	0	0	4µM	0
CC(NCc1ccc(S(N)(=O)=O)cc1)C(=O)N1CCc2ccccc21 (stereo unspecified)	0	0	0	0	0	-
CCc1ccc(CN(Cc2ccco2)C(=O)COc2ccccc2Cl)cc1	0	-	-	-	-	-
O=C(Nc1nnc2n1CCS2)c1ccccc1C(F)(F)F	0	-	-	-	-	-
Oc1ccc(Nc2nc(-c3ccc(O)cc3)cs2)cc1	0	0	0	0	2.8µM	0
O=C1N/C(=N/N=C/c2ccccc2)SC1(c1ccccc1)c1ccccc1	0	0	0	0	14µM	0
O[C@@H]1COC2[C@@H](O)CO[C@@H]21 (stereo partly specified)	-	-	-	0	-	-
SMILES	TbPYK inhibitor	AMA1-RON2 inh	LmPK inhibitor	Giardia FBPA inh	NS1 inh	NS1 inh valid	others
O=C(NCc1ccccc1)c1ccc(CN2CCOCC2)cc1	0	0	0	0	?	0
COc1ccc(/C(O)=C2\C(=O)C(=O)N(Cc3ccco3)C2c2cc(OC)ccc2OC)cc1 (stereo unspecified)	0	0	0	0	0	-
Cc1nc2ccc(NC(=O)Cc3c(F)cccc3Cl)cc2s1	0	0	0	0	4µM	0
COc1ccccc1C(=O)NNC(=S)NC(=O)c1sc2ccccc2c1Cl	0	0[11.6 µM]	0	0	?	?
Cc1cc2oc(=O)c(CC(=O)NCCc3ccccc3)c(C)c2c2occ(C(C)(C)C)c12	0	-	-	-	-	-
C=CCn1c(-c2csc(-c3ccccc3)n2)n[nH]c1=S	0	0	0	0	?	-
COc1cc(/C=C2\C(=O)NC(=O)N(c3ccccc3)C2=O)cc(OC)c1OC	?	0	0	0	7.9µM	0
CC(C)(C)C1CCc2onc(C(=O)Nc3cnn(Cc4ccc(F)cc4)c3)c2C1 (stereo unspecified)	0	0	0	0	0	-
COc1cccc([C@@H]2Oc3ccc(Br)cc3C[C@H]2O)c1	-	-	-	0	-	-
COc1cccc(/C=N/N2CCN(c3ccccc3OC)CC2)c1	0	?	0	0	0	-
COc1ccc(CNC(=O)CN(C)CC(=O)Nc2ccccc2Br)cc1	0	0	-	-	-	-
CCCN(CCC)C(=O)C(CCC(=O)OCCCN1CCN(CCOC(=O)Cc2c(C)n(C(=O)c3ccc(Cl)cc3)c3ccc(OC)cc23)CC1)NC(=O)c1ccccc1 (stereo unspecified)	0	-	-	-	-	-
CCN(CC)CCCN=Cc1c(O)n(CCc2ccc(F)cc2)c(=O)[nH]c1=O	0	0	0	0	?	0
CCCCC(=O)Nc1ccc2c(c1)nc1n2CCSC1	0	0	0	0	8.9µM	0
O=C1C=C(N2CCOCC2)c2ccccc2C1=O	0	0	0	?	0	-
Cc1cc2cc(CNC(=O)c3ccc(S(=O)(=O)N4CCCCC4)cc3)ccc2[nH]1	0	0	0	0	11µM	0
N/N=c1\sc2ccccc2n1-c1ccccc1	0	0	0	?	11µM	0	PR8 titer=0
CCCN(CCC)CC(O)Cn1cc(/C=C/C(=O)c2ccc(OCC)cc2)c2ccccc21 (stereo unspecified)	0	-	-	-	-	-
CN(C)C(=O)Oc1ccc2oc(=O)cc(-c3cc4ccccc4o3)c2c1	0	0	0	0	?	0
COc1ccc(S(=O)(=O)n2nc(-c3ccco3)nc2NCc2ccc(OC)c(OC)c2)cc1	0	-	-	-	-	-
CCOC(=O)N1CCN(S(=O)(=O)c2ccc(C(=O)NNc3nc4c(C)cc(C)cc4s3)cc2)CC1	0	0	0	?	4µM	?
CC1C(=O)N(c2ccc(S(=O)(=O)N(C)C)cc2)C1(/C=C/c1ccccc1)C(=O)NC1CCCC1 (stereo unspecified)	0	0	0	0	8.9µM	0
COC(=O)C1=C(C(=O)OC)[C@@H]2N(C)c3ccc(OC)cc3[C@@]23C[C@@H](C(=O)OC)N(S(=O)(=O)c2ccc(C)cc2)C3=N1	-	-	0[11.5 µM]	0[12.9 µM]	-	-
Cc1ccc(CNC(=O)CCSCc2cnn(-c3ccccc3)c2-n2cccc2)cc1	0	-	-	-	-	-
Clc1cccc(CN2CCC(Cc3ccccc3)CC2)c1	0	0	0	?	?	0
Cc1ccccc1-n1c(-c2ccco2)n[nH]c1=S	?	0	?	0	0	-
